In PubChem BioAssay AID1332 (Southern Research Institute, 2008):
Converted amounts (≈) assume the structure as drawn. The campaign covered roughly 1,100 compounds. About 170 (15%) were called active. No rule for the calls is given here. Not all results are given here. Non-standard residues stand in square brackets, D forms with d. Residues, ends and D or L forms follow the SMILES beside them. *: point of attachment. Sta = CC(C)C[C@H](N)[C@@H](O)CC(=O)O; Isovaleryl = CC(C)CC(=O)*

Assay: Confirmatory growth inhibition assay, mycobacterium tuberculosis h37rv, with cytotoxicity (AID 1332);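 as to CC50: Vero cells exposed to compounds for 72 hours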;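 as to IC50: bacteria incubated 7 days before adding Alamar blue readout reagent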
Details: M. tuberculosis H37Rv growth inhibition; CC50: measured here: Vero cell cytotoxicity; IC50: measured here: IC50 H37Rv replicates

Compound	CC50	IC50	outcome
CN1CCCN(C(c2ccccc2)c2ccc(Cl)cc2)CC1 (configuration not stated)	> 6 mg/L	19.3 mg/L (≈ 61.3 µM)	active
CN1CC[C@]23c4ccccc4N[C@H]1[C@]21CCN(C)[C@H]3Nc2ccccc21		> 20 mg/L	inactive
O=C(CCCN1CCC(O)(c2ccc(Br)cc2)CC1)c1ccc(F)cc1		> 20 mg/L	inactive
Nc1ccc(S(=O)(=O)NC(=O)c2ccccc2)cc1		> 20 mg/L	inactive
CNCC(O)c1ccc(O)c(OC)c1 (configuration not stated)		> 20 mg/L	inactive
Cc1cc(C(=O)NNCc2ccccc2)no1		> 20 mg/L	inactive
CCc1cc(C(N)=S)ccn1		1.95 mg/L (≈ 11.7 µM)	active
C[C@@H]1C[C@H]2[C@@H]3C[C@H](F)C4=CC(=O)C=C[C@]4(C)[C@@]3(Cl)[C@@H](O)C[C@]2(C)[C@H]1C(=O)COC(=O)C(C)(C)C	> 6 mg/L	> 20 mg/L	inactive
CC(C)NNC(=O)c1ccncc1		> 20 mg/L	inactive
C[N+]1(C)CCC(=C(c2ccccc2)c2ccccc2)CC1		> 20 mg/L	inactive
Nc1ccc(S(=O)(=O)Nc2ccc(Cl)nn2)cc1		4.37 mg/L (≈ 15.3 µM)	active
Cc1ccnc(NS(=O)(=O)c2ccc(N)cc2)n1		> 20 mg/L	inactive
O=C(CCCN1CCC(O)(c2ccc(Cl)cc2)CC1)c1ccc(F)cc1		> 20 mg/L	inactive
CCN[C@H]1C[C@H](C)S(=O)(=O)c2sc(S(N)(=O)=O)cc21		> 20 mg/L	inactive
CN(C)C(=O)C(CCN1CCC(O)(c2ccc(Cl)cc2)CC1)(c1ccccc1)c1ccccc1		10.9 mg/L (≈ 22.9 µM)	active
Nc1nc2c(c(=O)[nH]1)N(C=O)C(CNc1ccc(C(=O)N[C@@H](CCC(=O)O)C(=O)O)cc1)CN2 (some centres not stated)		> 20 mg/L	inactive
Cc1c(-c2ccccc2)oc2c(C(=O)OCCN3CCCCC3)cccc2c1=O		> 20 mg/L	inactive
CCCCc1ccc(C(=O)O)nc1	> 6 mg/L	3.88 mg/L (≈ 21.7 µM)	active
CC(=O)NS(=O)(=O)c1ccc(N)cc1		> 20 mg/L	inactive
CC(C)(C)NC[C@@H](O)COc1cccc2c1CCCC2=O		> 20 mg/L	inactive

Compound	CC50	IC50	outcome
C[C@H]1[C@H](C)CC[C@]2(C(=O)O)CC[C@]3(C)C(=CC[C@@H]4[C@@]5(C)CC[C@H](O)C(C)(C)[C@@H]5CC[C@]43C)[C@H]12		> 20 mg/L	inactive
CN1CC[C@@]2(C)c3cc(O)ccc3N(C)[C@H]12		> 20 mg/L	inactive
O=C(O)COCCN1CCN(C(c2ccccc2)c2ccc(Cl)cc2)CC1 (configuration not stated)		> 20 mg/L	inactive
CNC(C)CCC=C(C)C (configuration not stated)		> 20 mg/L	inactive
OCCOCCN1CCN(C(c2ccccc2)c2ccc(Cl)cc2)CC1 (configuration not stated)		> 20 mg/L	inactive
CCc1nc(N)nc(N)c1-c1ccc(Cl)cc1	1.26 mg/L (≈ 5.06 µM)	7.67 mg/L (≈ 30.8 µM)	active
CN(C)CCC=C1c2ccccc2CCc2ccccc21	> 6 mg/L	16.2 mg/L (≈ 58.3 µM)	active
CN(C)CC/C=C1\c2ccccc2COc2ccccc21		> 20 mg/L	inactive
C[C@@H]1CCC[C@H](C)N1		> 20 mg/L	inactive
Nc1ccc(S(=O)(=O)Nc2ncccn2)cc1		13.4 mg/L (≈ 53.4 µM)	active
CC(O)(P(=O)(O)O)P(=O)(O)O		> 20 mg/L	inactive
Cc1c(C)c2c(c(C)c1O)CCC(C)(C(=O)O)O2 (configuration not stated)		> 20 mg/L	inactive
CC(=O)c1ccc2c(c1)N(CCCN1CCC(CCO)CC1)c1ccccc1S2		> 20 mg/L	inactive
O=C(CCCN1CCN(c2ccccn2)CC1)c1ccc(F)cc1		> 20 mg/L	inactive
CC(=O)Nc1ccc(O)cc1		> 20 mg/L	inactive
Cc1cc(CC(=O)O)n(C)c1C(=O)c1ccc(Cl)cc1		> 20 mg/L	inactive
C=C1CC[C@H](O)C/C1=C/C=C1\CCC[C@]2(C)[C@@H]([C@H](C)CCCC(C)C)CC[C@@H]12		> 20 mg/L	inactive
CCCCOc1ccc(CC(=O)NO)cc1	> 6 mg/L	> 20 mg/L	inactive
Cc1cc(C)nc(NS(=O)(=O)c2ccc(N)cc2)n1		> 20 mg/L	inactive
CN[C@@H]1[C@H](O)[C@H](NC)[C@H]2O[C@@]3(O)C(=O)C[C@@H](C)O[C@H]3O[C@@H]2[C@H]1O		7.14 mg/L (≈ 21.5 µM)	active

Compound	CC50	IC50	outcome
CCCCc1ccc2nc(NC(=O)OC)[nH]c2c1	0.043 mg/L (≈ 0.174 µM)	> 20 mg/L	inactive
OCCN1CCN(CC/C=C2/c3ccccc3Sc3ccc(Cl)cc32)CC1	> 6 mg/L	9.26 mg/L (≈ 23.1 µM)	active
O=C(CCNNC(=O)c1ccncc1)NCc1ccccc1		0.393 mg/L (≈ 1.32 µM)	active
C=Cc1c(C)c2cc3nc(cc4[nH]c(cc5nc(cc1[nH]2)C(C)=C5CCC(=O)O)c(CCC(=O)O)c4C)[C@@]1(C)C3=CC=C(C(=O)OC)C1C(=O)OC (some centres not stated)		> 20 mg/L	active
C/C(=C(/CCO)SSCC1CCCO1)N(C=O)Cc1cnc(C)nc1N (configuration not stated)		> 20 mg/L	inactive
CC(C)CC(=O)N[C@H](C(=O)N[C@H](C(=O)N[C@@H](CC(C)C)[C@@H](O)CC(=O)N[C@@H](C)C(=O)N[C@@H](CC(C)C)[C@@H](O)CC(=O)O)C(C)C)C(C)C (Isovaleryl-VV[Sta]A[Sta]-OH)		> 20 mg/L	inactive
Cc1c(N(C)CS(=O)(=O)O)c(=O)n(-c2ccccc2)n1C		> 20 mg/L	inactive
Cc1noc(NS(=O)(=O)c2ccc(N)cc2)c1C		8.76 mg/L (≈ 32.8 µM)	active
CN(C)CC/C=C1\c2ccccc2CSc2ccccc21	> 6 mg/L	> 20 mg/L	inactive
CO[C@@]1(NC(=O)[C@H](C(=O)O)c2ccc(O)cc2)C(=O)N2C(C(=O)O)=C(CSc3nnnn3C)CO[C@@H]21		> 20 mg/L	inactive
CC(C)(C)NC(=O)[C@@H]1C[C@@H]2CCCC[C@@H]2CN1C[C@@H](O)[C@H](Cc1ccccc1)NC(=O)[C@H](CC(N)=O)NC(=O)c1ccc2ccccc2n1		17.3 mg/L (≈ 25.7 µM)	active
C[N+]1(C)C2CC[C@H]1CC(OC(=O)C(CO)c1ccccc1)C2 (some centres not stated)		> 20 mg/L	inactive
Nc1ccc(S(=O)(=O)Nc2ccccn2)cc1		> 20 mg/L	inactive
C[C@@H]1CC[C@H]2[C@@H](C)C(=O)O[C@@H]3OC4(C)CC[C@@H]1[C@]32OO4		> 20 mg/L	inactive
C[C@H]1CCC2(NC1)O[C@H]1C[C@H]3[C@@H]4CC[C@H]5C[C@@H](O[C@@H]6O[C@H](CO)[C@H](O[C@@H]7O[C@H](CO)[C@@H](O)[C@H](O[C@@H]8OC[C@@H](O)[C@H](O)[C@H]8O)[C@H]7O[C@@H]7O[C@H](CO)[C@@H](O)[C@H](O)[C@H]7O)[C@H](O)[C@H]6O)CC[C@]5(C)[C@H]4CC[C@]3(C)[C@H]1[C@@H]2C (some centres not stated)	3.98 mg/L (≈ 3.85 µM)	> 20 mg/L	inactive
CC(CN(C)C)CN1c2ccccc2Sc2ccccc21 (configuration not stated)	> 6 mg/L	> 20 mg/L	inactive
CN(C)CCC(c1ccc(Cl)cc1)c1ccccn1 (configuration not stated)		> 20 mg/L	inactive
Cc1cc(-c2ccccc2)nnc1NCCN1CCOCC1		> 20 mg/L	inactive
CN1CCN(C(c2ccccc2)c2ccccc2)CC1		> 20 mg/L	inactive
COc1ccc(CC(C)(N)C(=O)O)cc1OC (configuration not stated)	> 6 mg/L	> 20 mg/L	inactive
